# Data from PubChem BioAssay AID2073 (Sanford-Burnham Center for Chemical Genomics, 2009).
# Among all 290,000 compounds or so, about 570 (0.2%) were called active. Roughly 1% stayed inconclusive and do not appear here. Rule as the data show it: active = inhibition mostly above about 51% (no sharp cut-off); inconclusive = no clear call, values can overlap the other calls; inactive = mostly below about 53%. Only a selection was taken, and actives are over-represented in it overall.
# Molecular target: Voltage-dependent N-type calcium channel subunit alpha-1B (Homo sapiens) (UniProt Q00975)
# Sequence (Q00975 whole entry, looked up): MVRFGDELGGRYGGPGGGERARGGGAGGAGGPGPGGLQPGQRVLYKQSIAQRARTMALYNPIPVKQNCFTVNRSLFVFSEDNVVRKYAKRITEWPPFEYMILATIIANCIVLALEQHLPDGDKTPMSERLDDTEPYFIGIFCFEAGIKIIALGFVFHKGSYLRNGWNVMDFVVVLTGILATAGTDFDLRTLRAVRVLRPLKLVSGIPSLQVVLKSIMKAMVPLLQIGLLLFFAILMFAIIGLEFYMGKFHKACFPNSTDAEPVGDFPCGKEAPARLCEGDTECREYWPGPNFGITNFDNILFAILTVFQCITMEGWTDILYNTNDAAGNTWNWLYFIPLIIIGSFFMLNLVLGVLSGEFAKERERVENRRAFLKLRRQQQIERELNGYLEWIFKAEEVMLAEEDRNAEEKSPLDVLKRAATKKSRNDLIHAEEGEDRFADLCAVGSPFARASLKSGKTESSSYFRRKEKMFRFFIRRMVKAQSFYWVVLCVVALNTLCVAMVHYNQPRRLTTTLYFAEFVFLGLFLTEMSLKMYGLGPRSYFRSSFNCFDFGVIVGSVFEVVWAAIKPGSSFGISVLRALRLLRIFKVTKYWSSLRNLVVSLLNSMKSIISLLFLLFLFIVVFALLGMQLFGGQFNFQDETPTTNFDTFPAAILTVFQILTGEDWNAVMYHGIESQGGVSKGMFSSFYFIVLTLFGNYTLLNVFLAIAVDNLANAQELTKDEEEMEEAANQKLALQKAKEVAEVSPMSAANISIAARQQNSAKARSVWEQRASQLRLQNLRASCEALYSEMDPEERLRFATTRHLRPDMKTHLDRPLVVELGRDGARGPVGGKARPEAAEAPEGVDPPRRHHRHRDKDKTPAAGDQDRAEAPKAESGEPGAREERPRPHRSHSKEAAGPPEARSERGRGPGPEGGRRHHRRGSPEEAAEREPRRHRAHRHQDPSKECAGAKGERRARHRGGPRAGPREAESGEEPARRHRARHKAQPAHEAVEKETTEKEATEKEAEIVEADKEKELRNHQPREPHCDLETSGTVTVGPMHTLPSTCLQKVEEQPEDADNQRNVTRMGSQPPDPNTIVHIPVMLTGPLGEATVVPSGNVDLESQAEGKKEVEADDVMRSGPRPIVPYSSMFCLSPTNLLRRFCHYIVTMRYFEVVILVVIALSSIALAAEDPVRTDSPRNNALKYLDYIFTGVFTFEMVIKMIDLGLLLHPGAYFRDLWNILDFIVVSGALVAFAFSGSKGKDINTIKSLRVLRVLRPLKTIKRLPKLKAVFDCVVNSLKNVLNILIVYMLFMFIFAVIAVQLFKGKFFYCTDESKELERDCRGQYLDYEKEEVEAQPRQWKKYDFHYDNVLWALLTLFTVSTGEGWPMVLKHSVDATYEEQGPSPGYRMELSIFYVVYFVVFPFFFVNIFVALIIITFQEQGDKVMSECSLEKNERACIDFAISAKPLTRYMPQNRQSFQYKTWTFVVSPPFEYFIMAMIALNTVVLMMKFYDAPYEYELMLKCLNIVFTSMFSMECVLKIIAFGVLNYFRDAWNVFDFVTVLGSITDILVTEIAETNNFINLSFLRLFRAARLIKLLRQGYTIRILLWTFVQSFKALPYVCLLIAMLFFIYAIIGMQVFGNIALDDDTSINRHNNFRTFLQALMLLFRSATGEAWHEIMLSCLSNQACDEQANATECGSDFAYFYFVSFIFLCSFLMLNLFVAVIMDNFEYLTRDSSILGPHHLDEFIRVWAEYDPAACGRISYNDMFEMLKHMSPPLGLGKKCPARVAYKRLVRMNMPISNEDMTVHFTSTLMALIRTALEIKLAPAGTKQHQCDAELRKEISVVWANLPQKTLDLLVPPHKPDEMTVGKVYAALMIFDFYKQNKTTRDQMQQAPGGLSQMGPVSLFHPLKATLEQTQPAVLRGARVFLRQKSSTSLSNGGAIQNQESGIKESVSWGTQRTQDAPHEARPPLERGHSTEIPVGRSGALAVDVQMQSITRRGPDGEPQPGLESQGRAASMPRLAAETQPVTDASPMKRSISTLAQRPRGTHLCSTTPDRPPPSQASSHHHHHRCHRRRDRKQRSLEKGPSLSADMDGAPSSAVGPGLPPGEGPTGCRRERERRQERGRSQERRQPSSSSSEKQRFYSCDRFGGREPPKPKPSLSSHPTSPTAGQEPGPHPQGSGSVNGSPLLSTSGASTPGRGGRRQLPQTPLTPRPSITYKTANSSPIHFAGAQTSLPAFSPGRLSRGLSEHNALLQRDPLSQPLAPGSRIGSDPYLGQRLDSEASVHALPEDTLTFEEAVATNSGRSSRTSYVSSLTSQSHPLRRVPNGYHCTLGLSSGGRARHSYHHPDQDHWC
# Assay: disruptors of CaV2.2 binding to Mint1 – biochemical, HTRF (AID 2073)
# Conditions: HTRF protein-protein interaction, Mint1-CaV2.2, at 20 µM, stronger effect = higher value
# [1] = measured here: average of repeat tests
Compound,inhibition,inhibition [1]
CC(=O)Oc1ccc2c(=O)c(/C=N/c3cc(=O)[nH]c(=S)[nH]3)coc2c1,23.2% (inactive),
COc1cc(CNc2ccc3[nH]c(=O)[nH]c3c2)cc(Cl)c1OCC(=O)NC(C)(C)C,51.8% (active),
Cc1c(CCO)c(=O)n2c([nH]c3ccccc32)c1C#N,-2.7% (inactive),
CCOC(=O)N1CCN(c2ccccc2OC)CC1,-13.4% (inactive),
O=C(Cc1n[nH]c(=O)c2ccccc12)NC(c1ccccc1)c1ccccc1,1.8% (inactive),
Cc1ccc(NS(=O)(=O)c2ccc(OCC(=O)N3CCOCC3)cc2)cc1,-10.3% (inactive),
Nc1c(C(=O)Nc2ccccc2)sc2nc3c(c(-c4ccco4)c12)CCC3,29.5% (inactive),
NC(=O)c1sc(=S)n2c1[nH]c(=O)c1sccc12,51.8% (active),
CC[N+](CC)(CC#Cc1ccccc1)CC(=O)c1ccc(Cl)cc1,-0.1% (inactive),
NNC(=O)c1oc2nc(-c3ccco3)cc(-c3ccco3)c2c1N,59.1% (active),
O=C(CCC(=O)N(CC(=O)NC1CCCCC1)Cc1ccccc1)Nc1ccccn1,-13% (inactive),
COc1ccc(N2Cc3ccc(C(=O)N/N=C\c4ccc(O)cc4O)cc3C2)cc1,68.9% (inactive),29.4%
COCCCNC(=O)Cn1nnc(-c2ccc(NC(=O)c3ccc(F)cc3)cc2)n1,25.2% (inactive),
CCOC(=O)CNC(=O)c1cc(-c2ccc3c(c2)OCCO3)oc1C,10.9% (inactive),
CCCN1C(=O)c2cccc3c(N4CCCCC4)ccc(c23)C1=O,11.8% (inactive),
CC(/C=N/NC(=O)c1cc(-c2ccc3ccccc3c2)n[nH]1)=C\c1ccco1,73.3% (active),
N#Cc1ccsc1NC(=O)CSc1nnnn1-c1ccc(O)cc1,50.6% (active),
Cc1cc(C)c2nc(-c3ccccn3)cc(C(=O)Nc3ccc(S(=O)(=O)Nc4cc(C)on4)cc3)c2c1,39.7% (inactive),
CC(NCC(O)c1ccc([N+](=O)[O-])cc1)C12CC3CC(CC(C3)C1)C2 (stereo not given),0.6% (inactive),
O=c1cc(O)c2sc(Nc3ccc(F)c(Cl)c3)nc2[nH]1,86.3% (active),
NC1=NC(=Nc2ccc(Br)cc2)c2ccccc21,-1.5% (inactive),

Compound,inhibition,inhibition [1]
O=C1c2ccccc2C(=O)N1c1ccc(-c2nc3ccccc3o2)cc1,67.9% (active),
COc1ccc2cc(C(c3nnnn3C(C)(C)C)N3CCc4ccccc4C3)c(=O)[nH]c2c1 (stereo not given),33% (inactive),
COCCn1c(=NC(=O)c2cc(Cl)sc2Cl)sc2cc(S(N)(=O)=O)ccc21,38.7% (inactive),
CCc1ccc2[nH]c(=O)c(C(c3nnnn3CC3CCCO3)N3CCCc4ccccc43)cc2c1 (stereo not given),73% (inactive),15.4%
COc1ccc(CNC(=O)Cn2nc([N+](=O)[O-])c(Br)c2C)cc1,2.9% (inactive),
O=[N+]([O-])c1cccc(CSc2nnc3ccccn23)c1,13.5% (inactive),
Cc1cccc(N=C2NC(=O)/C(=C/C=C/c3ccco3)S2)c1,57.2% (inactive),31.3%
O=C(N/N=C/c1ccc([N+](=O)[O-])cc1)c1cc(C2CC2)[nH]n1,-0.6% (inactive),
Cc1cc(N)n2nc(C(F)(F)F)nc2n1,-3.1% (inactive),
CCn1c(=O)cc(OCC(=O)Nc2ccc3c(c2)OCCO3)c2ccccc21,21.8% (inactive),
COC(=O)c1cc(O)c(O)c(O)c1,-68.3% (inactive),
O=[N+]([O-])c1ccccc1-c1ccc(/C=N/n2cnnc2)o1,-7.6% (inactive),
CC(=O)CC1(O)C(=O)Nc2ccccc21 (stereo not given),33.4% (inactive),
O=C(Nc1cccc(Cl)c1)Nc1ccccc1C(=O)NCc1ccco1,3.4% (inactive),
O=C(NCCCN1CCOCC1)c1sc2cc(Cl)ccc2c1Cl,-10.3% (inactive),
CCOC(=O)c1sc2nc3c(SCC(=O)O)cc(C(=O)c4ccccc4O)cn3c(=O)c2c1C,53.3% (active),
O=C(Cn1c(-c2ccco2)nc2ccccc21)N1CCCCC1,-14.9% (inactive),
COc1ccc(-c2cc(-c3ccco3)[nH]c(=O)c2C#N)cc1OC,0.3% (inactive),
CN(Cc1c(C(=O)N2CCCCCCC2)nc2ccc(Cl)cn12)C1CCOC1 (stereo not given),-10% (inactive),
O=C(Nc1ccc(NC(=O)c2sc3ccccc3c2Cl)cc1Cl)c1ccco1,31.4% (inactive),
CC1(C(=O)N2CC3(CC(c4cccc([N+](=O)[O-])c4)=NO3)C[C@H]2C(=O)NCC(N)=O)CC1 (stereo not given in full),-4.4% (inactive),

Compound,inhibition,inhibition [1]
Cc1ccc2c(c1C)NC(C(=O)O)C1CC=CC21 (stereo not given),42.8% (inactive),
COc1ccc(-c2cc(C(F)(F)F)c(C#N)c(SCC(=O)O)n2)cc1,22% (inactive),
CCOC(=O)c1cc(NC(=O)CCC(=O)O)ccc1N1CCCCC1,19.3% (inactive),
CCCC(=O)c1cc2cc(Cl)ccc2oc1=O,-2.8% (inactive),
COc1ccc(-c2nnc(SCC(=O)NC(=O)NCc3ccccc3)o2)cc1,55.3% (active),
Nc1nc(O)c(N=Nc2ccc(S(N)(=O)=O)cc2)c(=O)[nH]1,50% (active),
COc1ccc(-c2cc3c(=O)n(CC(=O)Nc4cccc(Cl)c4)ncn3n2)cc1,39.6% (inactive),
N#Cc1c(-c2ccccc2)cc(-c2ccco2)c(C#N)c1N,53.5% (active),
CS(=O)(=O)N(CC(=O)Nc1ccc2c(c1)OCCO2)Cc1ccc(Cl)cc1,-3.3% (inactive),
COc1ccc(N=C2NC(=O)/C(=C/c3ccco3)S2)cc1,-14.1% (inactive),
Cc1c(Cl)sn(-c2ccc(Cl)cc2)c1=O,79.2% (active),
N#Cc1c(N)n(Cc2ccccc2)c(=O)c2cc([N+](=O)[O-])ccc12,2% (inactive),
CCC(C(=O)N1CCOCC1)n1nc(C)c2sc3ccccc3c2c1=O (stereo not given),12.1% (inactive),
CCn1c(SCC(=O)Nc2cc(C)on2)nnc1-c1ccc(S(=O)(=O)N2CCCC2)cc1,0.3% (inactive),
O=C(CSc1nnc(SCc2ccccc2)s1)N/N=C/C=C/c1ccco1,50.1% (active),
CC(C)NC(=O)C1(S(=O)(=O)c2ccccc2)CC=CC1,4.8% (inactive),
Cc1ccc(-c2cnn(-c3cccc([N+](=O)[O-])c3)c2N)cc1,22.4% (inactive),
CN(c1ccccc1)c1ccc(/C=C(\CCC(=O)O)c2nc3ccccc3s2)cc1[N+](=O)[O-],54.7% (active),
Cn1c(/C=C/c2cccc([N+](=O)[O-])c2)nc2ccccc2c1=O,-20.2% (inactive),
CCCCNc1nc2ccccc2nc1Cl,4.6% (inactive),
